Among all 16,000 compounds or so, about 4,000 (25%) were called active. Roughly 26% stayed inconclusive and do not appear here. These entries were drawn from the full list. Values without a mark were called inactive. Calls follow the shape of the dose curve; as a rule, active = well fitted curve in the direction sought with a large enough effect; inconclusive = small, poorly fitted or top-dose-only effect, or effect the other way; inactive = no such curve, though single readings can be large or run the other way.
% is scaled to controls: 0 for no effect and ±100 for the full control effect.

Chain of Cytochrome P450 2C9 (Homo sapiens) (P11712 whole entry, looked up): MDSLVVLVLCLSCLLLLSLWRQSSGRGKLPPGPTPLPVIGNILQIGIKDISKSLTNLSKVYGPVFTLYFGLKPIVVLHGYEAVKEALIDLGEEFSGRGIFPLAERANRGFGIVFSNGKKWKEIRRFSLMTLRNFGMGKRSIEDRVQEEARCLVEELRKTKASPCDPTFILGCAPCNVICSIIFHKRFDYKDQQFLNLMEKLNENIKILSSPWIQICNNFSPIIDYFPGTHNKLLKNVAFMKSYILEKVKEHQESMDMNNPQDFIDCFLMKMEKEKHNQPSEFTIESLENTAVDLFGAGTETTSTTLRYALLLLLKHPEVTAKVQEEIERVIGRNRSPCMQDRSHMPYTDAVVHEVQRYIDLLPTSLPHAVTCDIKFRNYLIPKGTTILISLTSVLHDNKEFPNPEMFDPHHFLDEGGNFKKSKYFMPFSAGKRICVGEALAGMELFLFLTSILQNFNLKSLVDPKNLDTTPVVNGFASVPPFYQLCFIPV

The test addresses Cytochrome P450 2C9 (Homo sapiens) (UniProt P11712). Description: Cytochrome panel assay with activity outcomes. The following applies: recombinant CYP, pro-luciferin dealkylation, luminescence, p450-cyp2c9; series mostly up to 57.1 µM; activity, negative = inhibition: at the top concentration.
With `CC(=O)C[C@H](O)[C@@H](NC(=O)OC(C)(C)C)C(C)C`, the activity, negative = inhibition was -4.41% [at 11.4 µM]. Turning to `O=C(c1ccncc1)N1CCC2(CC1)CCN(c1ccccn1)CC2`, the AC50 (usually the concentration at which the activity in the assay is half-maximal) was 10 µM (active). For the compound `O=[N+]([O-])c1ccc(C2CCCC/C2=N\OCc2cccc(F)c2)c([N+](=O)[O-])c1` (stereo not drawn), the AC50 was 7.94 µM (active).

With `CCOC(=O)CCCN`, the activity, negative = inhibition is 4.7% [at 11.4 µM]. For the compound `COc1ccc(C(C(=O)NCc2ccccc2)N(Cc2cccs2)C(=O)c2cnccn2)cc1` (stereo not drawn), the AC50 is 7.94 µM (active). In the case of `CC(C)(C)c1ccc(C(=O)NCc2ccc(Cl)cc2)cc1`, the “activity, negative = inhibition” value is 9%. `C[N+](C)(N)CCC[N+](C)(C)N`: the activity, negative = inhibition is 15.9% [at 11.4 µM]. For `CCOC(=O)c1cnc2ccc(C)cc2c1Sc1ccccc1C(=O)OC`, the half-maximal activity concentration (AC50) is 1.41 µM (active). Consider `CCOc1ccc(Cc2nccc3cc(OCC)c(OCC)cc23)cc1OCC`, for which the AC50 was 3.98 µM (active).

Regarding `C[C@@H](CCC(=O)O)C(=O)O`, the activity, negative = inhibition was 3.2% [at 11.4 µM]. `Cc1ccccc1OC/C(O)=C(\C#N)c1nc2ccccc2[nH]1`: the “activity, negative = inhibition” value was -1.16%.

Take `O=c1cnc2cnc(Oc3ccccc3)nc2n1C1CC1`: the “activity, negative = inhibition” value is -22.3%. For `COc1cccc(-c2cncnc2NCc2cccnc2)c1`, the activity, negative = inhibition is -10.5% [at 2.29 µM]. The same measure, in the same setting: in the case of `Cc1cnn(-c2cc(N/N=C/c3ccccc3)ncn2)c1` it was -16%. Consider `COC(=O)C/C=C\[C@@H](C)[C@@H](/C=N\O[C@@H](C)c1cc(-c2c(C)cc(C)cc2C)no1)NS(=O)(=O)c1ccc(C)cc1`, for which the AC50 was 2.51 µM (active).

On to `COC(=O)N1CCC2(CCCN(C(c3ccccc3)c3ccccc3)C2)CC1`, for which the AC50 is 31.6 µM (active). On to `O=C1CN(C(=O)c2ccc(Br)o2)C(c2ccc(F)cc2)c2cc(Cl)ccc2N1` (stereo not drawn), for which the half-maximal activity concentration (AC50) was 6.31 µM (active). Turning to `COC(=O)CCC(=O)Nc1cccc(C(=O)Nc2cccc(Cl)c2)c1`, the AC50 is 3.16 µM (active).

For the compound `CCCCN(C)CCCNC(=O)c1ccc(N2CCCC2=O)cc1`, the “activity, negative = inhibition” value was -14.3%. On to `NCCSCCC(=O)O`, for which the activity, negative = inhibition is -9.49% [at 11.4 µM].

As to `CC(C)(C)COS(=O)OCC(C)(C)C`, the activity, negative = inhibition is -7.38% [at 11.4 µM]. Turning to `COc1ccccc1-c1ccc2ncnc(NCc3cccnc3)c2c1`, the activity, negative = inhibition is -19.3% [at 2.29 µM].

`CCCCn1c(NCc2ccccc2NS(=O)(=O)c2ccc(C)cc2)nc2ccccc21`: the concentration at half-maximal activity (AC50) is 1.58 µM (active).

As for `CCN(CC)C(=O)Cn1cnc([N+](=O)[O-])n1`, the “activity, negative = inhibition” value was -10.1%. For the compound `CC1(C)CC(=O)c2c(Cc3ccccc3)n[nH]c2C1`, the half-maximal activity concentration (AC50) is 14.1 µM (active).

As to `CC1(C)CC(=O)C(CCC(=O)c2ccccc2)C(C)(C)N1` (stereo not drawn), the “activity, negative = inhibition” value was -16.3%. On to `COc1cc(OC)cc(C(=O)NCC(=O)OC2CCOC2=O)c1` (stereo not drawn), for which the “activity, negative = inhibition” value was -19.6%. For `COc1ccc(OC)c(NC(=O)c2c3c(nc4ccccc24)CCC3)c1`, the AC50 is 14.1 µM (active).

As for `COc1ccccc1-c1cncnc1NCc1cnc(C)cn1`, the activity, negative = inhibition was 14.1% [at 2.29 µM]. As for `COCCNc1nc(-c2ccccc2CN(C)C)nc2ccccc12`, the activity, negative = inhibition was 1.68% [at 2.29 µM]. As to `CC(C)(C)CC(=O)NC(=S)N1CCCCCC1`, the “activity, negative = inhibition” value is -2.88%. As for `O=C(Cc1ccccc1I)Nc1ccccc1`, the AC50 is 25.1 µM (active). For the compound `O[C@H](C[C@@H]1CCCCN1)c1ccc2c(c1)oc1ccccc12`, the “activity, negative = inhibition” value was -4.01% [at 11.4 µM]. Consider `Cc1nc2nc(C)c(CCC(=O)NCCCN3CCN(c4cccc(Cl)c4)CC3)c(C)n2n1`, for which the “activity, negative = inhibition” value is -19.6%. With `Cc1nn(CC(=O)NCCN2CCOCC2)c(C)c1[N+](=O)[O-]`, the “activity, negative = inhibition” value was 10.2%.

As to `COC(=O)CCCC(=O)O`, the activity, negative = inhibition is -1.69% [at 11.4 µM]. As to `Cc1ccc(S(=O)(=O)N[C@@H](CCc2ccccc2)CC(=O)C(C)(C)C)cc1`, the AC50 was 3.98 µM (active). Take `CCc1ccc(C2=Nn3c(nnc3-c3cccs3)SC2)cc1`: the AC50 is 7.08 µM (active). On to `CCCCN(CC)Cc1ccc(CNC(=O)Nc2ccc(OC)cc2OC)o1`, for which the “activity, negative = inhibition” value is -24.1%. With `Cc1noc(C)c1C(=O)N1CCC2(CCCN(C(=O)Nc3ccccc3)C2)CC1`, the AC50 entry is “inactive”. On to `C[C@@H](CN1CCC(Cc2ccccc2)CC1)[C@@H](O)c1ccc(O)cc1`, for which the “activity, negative = inhibition” value is -1.94%. For the compound `CC1(C)OC[C@@H]2O[C@H](n3cnc4c(N)nc(Cl)nc43)[C@@H](OS(C)(=O)=O)[C@@H]2O1`, the activity, negative = inhibition is 2.13% [at 11.4 µM]. For the compound `COc1ccccc1CN1CC2(CCN(C(=O)c3ccncc3)CC2)C1`, the “activity, negative = inhibition” value was 2.75%.

In the case of `COc1cccc2c(=O)c(C(=O)NCc3cccs3)c[nH]c12`, the AC50 is 6.31 µM (active).

As for `COCCNc1ccnc(-c2c(C)noc2C)n1`, the activity, negative = inhibition was 17.7% [at 2.29 µM].

As for `CCCC(=O)Nc1ccc(C(=O)NNC(=S)NC(=O)c2cccs2)cc1`, the AC50 is 20 µM (active). On to `COc1ncc2nc(-c3cccs3)c(=O)n(CCC#N)c2n1`, for which the “activity, negative = inhibition” value is -3.19%.

Turning to `CC12c3ccccc3C(c3ccccc31)C1C(=O)N(Cc3cccnc3)C(=O)C12` (stereo not drawn), the AC50 is 11.2 µM (active). As to `N/C(CC(=O)Nc1cc(C(F)(F)F)ccc1Cl)=N\O`, the activity, negative = inhibition is 11.2% [at 11.4 µM]. Consider `CN1CCN(C(c2ccccc2)c2ccccc2)CC1`, for which the activity, negative = inhibition is -7.31% [at 25.6 µM].

For the compound `O=S(=O)(c1ccc(Br)cc1)N1CCN(S(=O)(=O)c2ccc(Br)cc2)CC1`, the activity, negative = inhibition was 25.6% [at 11.4 µM]. With `COC(=O)Nc1ccc2[nH]cc(CCNC(C)=O)c2c1`, the “activity, negative = inhibition” value is -6.3%. As for `COc1cccc(C(=O)Nc2ccc(NC(=O)c3ccco3)cn2)c1`, the AC50 is 14.1 µM (active).

(Values after PubChem BioAssay AID1851 (National Center for Advancing Translational Sciences (NCATS), 2009).)
